Assay [1] has as its system Tyrosine-protein kinase ABL1 (Homo sapiens), P00519 [T315I]. The note with it: at 1 µM.
Assay [2] deals with Tyrosine-protein kinase ABL1 (Homo sapiens), P00519 [Y253F]. The following applies: at 0.1 µM.
The test system is the same in assay [3]. The following applies: at 1 µM.
Assay [4] concerns the target Tyrosine-protein kinase ABL1 (Homo sapiens) (UniProt P00519). The following applies: at 0.1 µM.
Assay [5] shares this target. The note with it: at 1 µM.
In assay [6] the target is ALK tyrosine kinase receptor (Homo sapiens) (UniProt Q9UM73). The note with it: at 0.1 µM.
The target is the same in assay [7]. The note with it: at 1 µM.
Assay [8] concerns the target Tyrosine-protein kinase ABL2 (Homo sapiens) (UniProt P42684). The following applies: at 0.1 µM.
The target is the same in assay [9]. The note with it: at 1 µM.
For assay [10], the target named is Tyrosine-protein kinase receptor UFO (Homo sapiens) (UniProt P30530). The note with it: at 0.1 µM.
For assay [11] the target is unchanged. The following applies: at 1 µM.
The target in assay [12] is Tyrosine-protein kinase Blk (Homo sapiens) (UniProt P51451). The note with it: at 0.1 µM.
For assay [13] the target is unchanged. The following applies: at 1 µM.
The target of assay [14] is T1, Cytoplasmic tyrosine-protein kinase BMX (Homo sapiens) (UniProt P51813).
T1 sequence (whole entry): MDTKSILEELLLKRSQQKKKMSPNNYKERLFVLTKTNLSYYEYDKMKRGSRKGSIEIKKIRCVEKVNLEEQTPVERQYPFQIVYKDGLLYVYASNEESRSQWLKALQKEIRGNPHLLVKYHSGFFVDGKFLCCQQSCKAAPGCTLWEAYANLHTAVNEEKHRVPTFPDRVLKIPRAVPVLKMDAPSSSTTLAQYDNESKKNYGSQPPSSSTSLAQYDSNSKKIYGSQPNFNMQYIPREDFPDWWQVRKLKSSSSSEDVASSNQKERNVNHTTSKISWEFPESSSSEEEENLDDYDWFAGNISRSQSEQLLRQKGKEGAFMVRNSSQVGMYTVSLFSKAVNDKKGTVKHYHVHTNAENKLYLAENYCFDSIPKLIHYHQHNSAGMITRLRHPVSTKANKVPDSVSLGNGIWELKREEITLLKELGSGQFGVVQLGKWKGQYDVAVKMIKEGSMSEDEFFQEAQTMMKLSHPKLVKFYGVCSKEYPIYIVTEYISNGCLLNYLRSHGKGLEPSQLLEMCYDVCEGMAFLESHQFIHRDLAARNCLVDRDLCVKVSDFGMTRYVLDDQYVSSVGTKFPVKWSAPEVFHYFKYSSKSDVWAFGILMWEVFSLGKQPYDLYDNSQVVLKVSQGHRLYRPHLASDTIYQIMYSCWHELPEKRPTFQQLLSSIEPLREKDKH
The following applies: at 0.1 µM.

Assay [15] concerns the target T1, Cytoplasmic tyrosine-protein kinase BMX (Homo sapiens). The following applies: at 1 µM.
The target of assay [16] is Protein-tyrosine kinase 6 (Homo sapiens) (UniProt Q13882). The following applies: at 0.1 µM.
For assay [17] the target is unchanged. The note with it: at 1 µM.
The target in assay [18] is Tyrosine-protein kinase BTK (Homo sapiens) (UniProt Q06187). The note with it: at 0.1 µM.
The target is the same in assay [19]. The following applies: at 1 µM.
The target in assay [20] is Tyrosine-protein kinase CSK (Homo sapiens) (UniProt P41240). The note with it: at 0.1 µM.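 Further: value given is the averaged percent inhibition of CSK kinase activity, from the GSK PKIS kinase inhibitor set screening panel.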

Results on seven compounds are retold here after ChEMBL document CHEMBL1961873, “Compounds: GSK PKIS; Assays: Nanosyn kinase panel” (2012).

For orientation: inhibition means the change of the read-out against control, counted positive when it falls.

Chain of Tyrosine-protein kinase BTK (Homo sapiens) (Q06187 whole entry): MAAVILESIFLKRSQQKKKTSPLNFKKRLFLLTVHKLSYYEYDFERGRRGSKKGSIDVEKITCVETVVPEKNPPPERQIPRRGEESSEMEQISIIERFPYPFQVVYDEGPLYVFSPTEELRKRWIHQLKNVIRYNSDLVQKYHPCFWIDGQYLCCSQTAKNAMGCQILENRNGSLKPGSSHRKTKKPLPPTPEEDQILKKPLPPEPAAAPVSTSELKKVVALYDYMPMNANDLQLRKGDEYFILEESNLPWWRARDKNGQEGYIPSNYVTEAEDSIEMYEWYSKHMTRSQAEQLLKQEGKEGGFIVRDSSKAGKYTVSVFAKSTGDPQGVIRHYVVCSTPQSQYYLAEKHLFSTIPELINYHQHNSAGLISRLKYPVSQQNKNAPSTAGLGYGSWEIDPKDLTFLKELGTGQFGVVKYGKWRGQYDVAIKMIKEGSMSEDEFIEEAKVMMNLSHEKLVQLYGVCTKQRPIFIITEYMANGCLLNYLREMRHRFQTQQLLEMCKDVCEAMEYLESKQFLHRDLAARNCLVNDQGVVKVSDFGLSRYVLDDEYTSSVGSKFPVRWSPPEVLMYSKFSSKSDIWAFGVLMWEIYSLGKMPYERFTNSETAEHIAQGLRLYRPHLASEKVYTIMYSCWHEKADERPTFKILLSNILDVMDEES
Chain of Protein-tyrosine kinase 6 (Homo sapiens) (Q13882 whole entry, looked up): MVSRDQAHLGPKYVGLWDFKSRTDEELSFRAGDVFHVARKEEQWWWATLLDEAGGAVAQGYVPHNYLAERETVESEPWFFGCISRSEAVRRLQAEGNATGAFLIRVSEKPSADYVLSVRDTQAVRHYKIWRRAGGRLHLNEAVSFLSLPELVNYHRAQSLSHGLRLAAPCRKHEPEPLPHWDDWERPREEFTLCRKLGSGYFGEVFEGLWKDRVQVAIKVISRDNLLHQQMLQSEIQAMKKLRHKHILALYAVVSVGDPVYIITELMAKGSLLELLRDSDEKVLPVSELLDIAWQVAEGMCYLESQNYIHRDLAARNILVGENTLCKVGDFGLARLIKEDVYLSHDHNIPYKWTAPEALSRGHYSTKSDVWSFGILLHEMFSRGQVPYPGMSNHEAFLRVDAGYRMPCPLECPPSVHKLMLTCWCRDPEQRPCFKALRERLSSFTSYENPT
Chain of ALK tyrosine kinase receptor (Homo sapiens) (Q9UM73 19-1620 limits assumed): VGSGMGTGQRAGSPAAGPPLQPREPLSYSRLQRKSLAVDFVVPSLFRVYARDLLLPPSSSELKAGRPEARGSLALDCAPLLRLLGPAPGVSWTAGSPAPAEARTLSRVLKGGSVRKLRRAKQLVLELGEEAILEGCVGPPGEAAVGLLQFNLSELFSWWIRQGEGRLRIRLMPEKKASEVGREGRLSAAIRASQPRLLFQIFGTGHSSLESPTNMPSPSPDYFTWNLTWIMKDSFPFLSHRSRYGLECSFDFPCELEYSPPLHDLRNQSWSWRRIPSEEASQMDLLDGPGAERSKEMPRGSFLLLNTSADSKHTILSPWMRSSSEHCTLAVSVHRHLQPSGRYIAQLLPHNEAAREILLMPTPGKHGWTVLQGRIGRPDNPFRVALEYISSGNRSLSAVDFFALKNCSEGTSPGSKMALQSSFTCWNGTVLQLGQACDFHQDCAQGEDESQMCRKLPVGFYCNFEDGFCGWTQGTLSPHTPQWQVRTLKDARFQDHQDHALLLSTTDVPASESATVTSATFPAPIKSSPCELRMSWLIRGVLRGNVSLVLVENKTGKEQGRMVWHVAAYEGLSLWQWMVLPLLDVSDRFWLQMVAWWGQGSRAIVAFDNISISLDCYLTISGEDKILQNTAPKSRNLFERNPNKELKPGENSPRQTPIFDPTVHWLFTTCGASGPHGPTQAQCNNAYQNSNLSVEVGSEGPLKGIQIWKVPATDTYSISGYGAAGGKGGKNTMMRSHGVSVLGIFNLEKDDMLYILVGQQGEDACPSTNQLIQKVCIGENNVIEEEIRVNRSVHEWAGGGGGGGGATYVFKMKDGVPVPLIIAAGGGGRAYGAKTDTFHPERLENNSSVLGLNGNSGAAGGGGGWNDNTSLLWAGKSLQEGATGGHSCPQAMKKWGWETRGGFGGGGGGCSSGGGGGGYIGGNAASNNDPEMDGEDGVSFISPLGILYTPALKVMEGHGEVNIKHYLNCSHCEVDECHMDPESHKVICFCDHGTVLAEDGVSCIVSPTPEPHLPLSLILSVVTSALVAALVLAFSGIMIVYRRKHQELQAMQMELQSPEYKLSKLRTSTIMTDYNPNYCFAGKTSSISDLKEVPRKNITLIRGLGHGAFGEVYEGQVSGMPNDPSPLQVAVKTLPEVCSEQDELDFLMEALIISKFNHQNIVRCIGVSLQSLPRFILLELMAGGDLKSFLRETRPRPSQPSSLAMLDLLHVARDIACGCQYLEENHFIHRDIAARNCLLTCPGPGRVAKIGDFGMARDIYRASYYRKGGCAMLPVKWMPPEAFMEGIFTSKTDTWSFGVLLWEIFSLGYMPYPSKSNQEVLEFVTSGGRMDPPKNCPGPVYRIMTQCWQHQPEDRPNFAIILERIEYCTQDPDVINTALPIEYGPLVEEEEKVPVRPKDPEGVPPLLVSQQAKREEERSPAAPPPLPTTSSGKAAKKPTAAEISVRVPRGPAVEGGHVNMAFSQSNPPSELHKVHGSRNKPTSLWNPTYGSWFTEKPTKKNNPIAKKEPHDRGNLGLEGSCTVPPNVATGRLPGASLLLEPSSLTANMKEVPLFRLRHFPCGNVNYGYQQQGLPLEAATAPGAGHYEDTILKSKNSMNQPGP
Chain of Tyrosine-protein kinase Blk (Homo sapiens) (P51451 2-505 limits assumed): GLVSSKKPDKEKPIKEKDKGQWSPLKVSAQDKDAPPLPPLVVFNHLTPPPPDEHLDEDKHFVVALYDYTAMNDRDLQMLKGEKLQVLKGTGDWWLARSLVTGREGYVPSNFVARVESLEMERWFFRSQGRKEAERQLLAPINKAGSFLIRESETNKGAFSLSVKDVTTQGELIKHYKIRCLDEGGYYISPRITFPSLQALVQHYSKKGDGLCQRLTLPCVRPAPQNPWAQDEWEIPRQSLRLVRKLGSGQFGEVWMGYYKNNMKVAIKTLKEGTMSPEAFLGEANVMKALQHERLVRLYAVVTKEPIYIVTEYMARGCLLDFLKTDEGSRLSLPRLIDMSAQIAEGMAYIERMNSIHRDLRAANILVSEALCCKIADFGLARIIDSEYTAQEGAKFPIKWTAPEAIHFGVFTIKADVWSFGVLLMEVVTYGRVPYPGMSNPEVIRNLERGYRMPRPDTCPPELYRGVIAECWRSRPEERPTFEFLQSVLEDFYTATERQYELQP
Chain of Tyrosine-protein kinase CSK (Homo sapiens) (P41240 2-450 limits assumed): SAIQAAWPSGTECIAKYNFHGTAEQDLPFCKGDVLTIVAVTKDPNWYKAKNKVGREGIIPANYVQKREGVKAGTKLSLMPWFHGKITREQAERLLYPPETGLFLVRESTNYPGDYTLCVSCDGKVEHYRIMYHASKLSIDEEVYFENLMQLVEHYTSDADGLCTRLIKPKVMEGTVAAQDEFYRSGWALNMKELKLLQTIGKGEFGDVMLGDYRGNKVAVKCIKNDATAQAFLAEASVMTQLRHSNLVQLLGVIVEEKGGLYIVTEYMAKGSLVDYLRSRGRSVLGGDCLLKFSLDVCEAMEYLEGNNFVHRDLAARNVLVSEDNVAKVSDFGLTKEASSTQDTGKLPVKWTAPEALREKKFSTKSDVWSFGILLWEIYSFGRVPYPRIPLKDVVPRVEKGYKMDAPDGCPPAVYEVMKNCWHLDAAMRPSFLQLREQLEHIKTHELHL
Chain of Tyrosine-protein kinase receptor UFO (Homo sapiens) (P30530 whole entry): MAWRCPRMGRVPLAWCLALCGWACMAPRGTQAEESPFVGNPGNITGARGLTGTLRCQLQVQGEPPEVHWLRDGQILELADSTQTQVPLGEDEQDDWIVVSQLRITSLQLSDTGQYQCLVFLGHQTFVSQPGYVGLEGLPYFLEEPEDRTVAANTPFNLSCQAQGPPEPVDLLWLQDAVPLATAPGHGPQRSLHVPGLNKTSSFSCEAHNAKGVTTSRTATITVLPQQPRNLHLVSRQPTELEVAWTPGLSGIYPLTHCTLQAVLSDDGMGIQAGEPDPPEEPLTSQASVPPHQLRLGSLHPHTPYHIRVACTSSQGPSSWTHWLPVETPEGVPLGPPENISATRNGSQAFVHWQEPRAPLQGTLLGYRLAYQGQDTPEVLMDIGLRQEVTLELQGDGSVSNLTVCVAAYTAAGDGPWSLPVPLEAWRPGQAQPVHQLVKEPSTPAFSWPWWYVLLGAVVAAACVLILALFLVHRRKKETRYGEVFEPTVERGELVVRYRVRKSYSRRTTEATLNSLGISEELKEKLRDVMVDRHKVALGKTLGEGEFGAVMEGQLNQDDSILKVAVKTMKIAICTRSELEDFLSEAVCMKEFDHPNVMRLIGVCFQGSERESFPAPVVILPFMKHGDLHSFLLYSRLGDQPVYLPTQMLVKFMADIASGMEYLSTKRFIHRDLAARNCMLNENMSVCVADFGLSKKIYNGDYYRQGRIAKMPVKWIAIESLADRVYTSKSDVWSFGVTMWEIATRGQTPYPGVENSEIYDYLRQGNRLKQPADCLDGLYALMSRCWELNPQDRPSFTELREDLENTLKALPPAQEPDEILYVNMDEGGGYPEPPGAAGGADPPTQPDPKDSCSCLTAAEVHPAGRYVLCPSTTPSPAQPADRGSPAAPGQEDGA

Take `CCn1c(-c2nonc2N)nc2cncc(C(=O)N3CC[C@H](N)C3)c21`: the inhibition is 3.27% in [1]; 2.94% in [2]; 3.51% in assay [3]; 4.28% in assay [4]; 4.33% in assay [5]; 3.95% in assay [6]. Moreover, the inhibition is 3.52% in assay [7]; 5.33% in assay [8]; 7.29% in assay [9]; -5.66% in [10]; -4.01% in [11]; 2.69% in [12]. The inhibition was 3.09% in assay [13]; 2.23% in [14]; 0.56% in [15]; 4.5% in [16]; 8.63% in assay [17]; -0.23% in [18]. Further, the results for the inhibition in assay [19] and in assay [20] were -1.15% and 5.91%, respectively.
Regarding `O=C1NC(=O)C(c2ccc(Cl)cc2)=C1Nc1ccc(Cl)c(C(=O)O)c1`, the inhibition was 3% in [1]; 2.01% in assay [2]; 0.85% in [3]; -0.85% in assay [4]; 7.52% in assay [5]; -2.28% in assay [6]. The inhibition is -1.12% in assay [7]; -0.74% in assay [8]; 7.37% in assay [9]; 2.69% in assay [10]; 7.43% in [11]; -0.2% in assay [12]. Besides, the inhibition in [13] is -2.5%; in assay [14] it was -4.08%; in [15], -3.08%; in [16] it was 0.06%; in [17] it was -1.29%; in assay [18] it was -0.05%. The inhibition in assay [19] is 0.05%; in assay [20], -3.37%.
On to `CNC(=O)c1cncc(/C=C/c2c(Cl)cccc2Cl)c1`, for which the inhibition was 4.22% in assay [1]; 12.5% in [2]; 54.5% in assay [3]; 8.37% in [4]; 40.5% in assay [5]; 6% in assay [6]. Further, the inhibition in assay [7] was 9.12%; in [8], 7.46%; in assay [9], 35.7%; in assay [10], -6.04%; in [11], -1.76%; in [12], -1.91%. Moreover, the inhibition was 5.69% in assay [13]; 4.95% in [14]; 22.8% in assay [15]; 13.5% in assay [16]; 56% in assay [17]; -3.87% in [18]. In addition, the inhibition in assay [19] was found to be 0.37%; in [20], 0.49%.
`CCN1CCC(CC(=O)Nc2n[nH]c3nc(-c4cccs4)c(Br)cc23)CC1`: the inhibition in assay [1] was 22.7%; in [2], -0.82%; in assay [3], 5.45%; in assay [4], 2.56%; in assay [5], 7.83%; in assay [6], -2.08%. Further, the inhibition in assay [7] was -1.3%; in assay [8], -0.08%; in assay [9] it was 2.5%; in [10] it was 1.67%; in assay [11], 2.24%; in assay [12] it was -1.4%. In addition, the inhibition in assay [13] is 0.14%; in assay [14], -3.73%; in assay [15], -1.1%; in assay [16] it was -3.07%; in [17], 0.94%; in [18] it was -1.38%. In addition, in assay [19], the inhibition amounted to 0.05%.
Turning to `O=C1NC(=O)C(c2cccc(Cl)c2)=C1Nc1ccc(O)c(Cl)c1`, the inhibition was -0.11% in assay [1]; -0.8% in [2]; 2.65% in assay [3]; 2.51% in assay [4]; 7.89% in assay [5]; 0.73% in assay [6]. The inhibition is 4.45% in [7]; 2.29% in [8]; 8.28% in [9]; 0.38% in [10]; -0.83% in assay [11]; 0.13% in assay [12]. Moreover, the inhibition in assay [13] is 5.96%; in assay [14], 4.05%; in assay [15], 1.46%; in assay [16], -2.09%; in assay [17] it was -2.04%; in [18] it was -0.33%. The inhibition in assay [19] is 1.57%; in assay [20] it was 0.82%.
Regarding `O=C1NC(=O)C(N2CCc3ccccc32)=C1c1ccc(Cl)cc1`, the inhibition in assay [1] is 1.87%; in [2], 6.01%; in assay [3], 5.27%; in assay [4] it was 4.41%; in assay [5] it was 7.9%; in assay [6], 3.63%. Further, the inhibition in assay [7] is 4.31%; in assay [8], 4.83%; in assay [9] it was 8.28%; in assay [10] it was -4.63%; in assay [11], -2.89%; in assay [12] it was 2.66%. Further, the inhibition in assay [13] is 4.59%; in [14], -0.48%; in [15], 5.82%; in assay [16] it was 4.84%; in [17], 4.71%; in assay [18], 0.29%. For the same compound, the inhibition was 0.58% in assay [19] and 3.38% in assay [20].
Take `COc1ccc(-c2ccncc2)cc1C(N)=O`: the inhibition stood at 2.08% in assay [1]; 4.84% in assay [2]; 2.94% in [3]; 4.11% in assay [4]; 5.76% in [5]; 3.85% in [6]. Further, the inhibition in assay [7] was 6.43%; in assay [8], 3.92%; in [9] it was 4.08%; in assay [10], -7.91%; in assay [11] it was -7.29%; in [12], 3.55%. Moreover, the inhibition in assay [13] is 3.47%; in assay [14], 3.29%; in assay [15] it was 5.58%; in assay [16] it was 3.09%; in assay [17], 3.57%; in [18], -1.01%. In addition, the inhibition in [19] is -0.13%; in assay [20], 2.75%.
